# Experiments:
# Experiment in all cases: PBM binding z-score (relative to random genomic background probes); higher = stronger binding; sequences stand for … in GC…GCGATTGACAGCGTAGAATGAAGG
# [1] = test system: FXR:RXRa (NR concentration 270 nM, RXRa partner concentration 90 nM)
# Method in brief: (§1)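 Probes were double-stranded and carried 34-nt variable regions with direct-repeat seeds, single-nucleotide variants, half-site ablations and random human genomic background sequences, printed on custom Agilent 4×180K protein-binding microarrays. Arrays were incubated 1 h with ligand-free nuclear receptor dimers in PBS pH 7.4, 2% milk, 0.02% Triton X-100, 1 mM DTT, 0.2 mg/mL BSA and 0.4 mg/ml salmon testes DNA. Antibodies against each partner (one per run) detected binding, and scanned fluorescence was regression-normalized. Binding z-scores use the random background probes as reference.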
# [2] = test system: LXRa:RXRa (NR concentration 270 nM, RXRa partner concentration 90 nM)
# Method in brief: as §1
# [3] = test system: LXRa homodimer (NR concentration 270 nM)
# Method in brief: as §1
# [4] = test system: LXRb:RXRa (NR concentration 270 nM, RXRa partner concentration 90 nM)
# Method in brief: as §1
# [5] = test system: LXRb homodimer (NR concentration 270 nM)
# Method in brief: as §1
# [6] = test system: PPARa:RXRa (NR concentration 270 nM, RXRa partner concentration 90 nM)
# Method in brief: as §1
# [7] = test system: PPARg:RXRa (NR concentration 180 nM, RXRa partner concentration 90 nM)
# Method in brief: as §1
# [8] = test system: PPARg:RXRa 270nM:90nM, anti-RXR (NR concentration 270 nM, RXRa partner concentration 90 nM)
# Method in brief: as §1
# [9] = test system: PPARg:RXRa 30nM:10nM, anti-RXR (NR concentration 30 nM, RXRa partner concentration 10 nM)
# Method in brief: as §1
# [10] = test system: PPARg:RXRa 90nM:30nM, anti-RXR (NR concentration 90 nM, RXRa partner concentration 30 nM)
# Method in brief: as §1
# [11] = test system: PPARg:RXRa DBDmut IVT, anti-RXR (DBD mutation: RXRa K156A/R161A, NR concentration 270 nM, RXRa partner concentration 90 nM)
# Method in brief: as §1
# [12] = test system: PPARg:RXRa IVT, anti-PPARg (NR concentration 270 nM, RXRa partner concentration 90 nM)
# Method in brief: as §1
# [13] = test system: PPARg DBDmut:RXRa IVT, anti-PPARg (DBD mutation: PPARg1 K132A/R137A, NR concentration 270 nM, RXRa partner concentration 90 nM)
# Method in brief: as §1
# [14] = test system: PPARg DBDmut IVT, anti-PPARg (DBD mutation: PPARg1 K132A/R137A, NR concentration 270 nM)
# Method in brief: as §1
# [15] = test system: PPARg homodimer (NR concentration 180 nM)
# Method in brief: as §1
# [16] = test system: PXR:RXRa (NR concentration 270 nM, RXRa partner concentration 90 nM)
# Method in brief: as §1
# [17] = test system: PXR homodimer (NR concentration 270 nM)
# Method in brief: as §1
# [18] = test system: RARa:RXR (NR concentration 270 nM, RXRa partner concentration 90 nM)
# Method in brief: as §1
# [19] = test system: RARa homodimer (NR concentration 270 nM)
# Method in brief: as §1
# [20] = test system: RARb:RXRa (NR concentration 270 nM, RXRa partner concentration 90 nM)
# Method in brief: as §1
Sequence,PBM binding z-score [1],PBM binding z-score [2],PBM binding z-score [3],PBM binding z-score [4],PBM binding z-score [5],PBM binding z-score [6],PBM binding z-score [7],PBM binding z-score [8],PBM binding z-score [9],PBM binding z-score [10],PBM binding z-score [11],PBM binding z-score [12],PBM binding z-score [13],PBM binding z-score [14],PBM binding z-score [15],PBM binding z-score [16],PBM binding z-score [17],PBM binding z-score [18],PBM binding z-score [19],PBM binding z-score [20]
CATTCAGGGTCAGCTAGGCCAGAGTAGGGACGGC,5.24,4.08,0.181,2.92,1.42,4.82,3.87,3.94,1.29,2.81,1.6,3.11,2.17,0.968,1.47,2.74,0.0308,3.58,0.262,4.42
CCTACTGGGGCAAAAAGGTCATTGATGCCGATAA,3.82,4.34,2.86,3.92,0.284,4.96,4.68,5.28,2.57,4.43,4.52,5.48,0.778,1.73,5.37,5.17,5.54,5.35,2.82,4.08
CCTTACGGGTCACTAGGTTATAGCACGACGAGCG,4.41,3.03,0.136,2.64,-0.31,5.02,6.65,5.97,3.03,4.94,4.54,5.69,1.5,0.896,2.59,2.84,-0.213,3.7,0.907,3.7
CCGACTGGCGCAGAAAGGTTACCATACCATCCGG,0.0917,0.658,-0.132,0.749,-1.07,1.8,0.613,1.16,-0.315,0.337,-0.18,-0.419,-0.533,-1.05,0.499,0.354,-0.51,1.14,-0.466,1.35
CCTATTAGTTGACAATAAGGGCAACCGAAGCTCG,0.365,0.482,0.182,0.544,0.647,0.418,0.511,0.218,0.0655,0.0255,0.466,0.343,0.307,0.312,0.811,0.771,0.868,1.07,1.45,1.21
TAACCTAGGTCATTCAGGGGCCAGTATAGAAAGC,5.52,5.3,3.1,3.98,2.09,4.46,3.45,4.12,1.61,3.03,3.77,4.77,0.824,0.744,2.96,3.09,0.651,4.06,0.531,4.33
TCTGCTAGGTCAGTTGTTCAGCTAACGAGCTGCC,0.697,0.0799,-0.424,0.213,0.398,1,-0.335,1.24,1.28,1.21,2.38,2.46,-0.0117,0.257,-0.0463,0.0123,-1.04,0.419,-1.19,3.15
AGAAGGAGGTTACCAAAGATCAGGGAAACGCTTG,0.978,5.85,0.0257,2.9,0.368,2.79,1.84,2.1,0.736,1.37,2.51,2.63,0.699,0.604,0.719,1.25,0.551,1.46,0.412,1.89
AGTCAAAGTTCAGGACGAGGTAACGTAGAGCACG,4.1,3.8,1.01,2.04,0.385,3.59,4.68,4.62,2.13,3.9,0.103,2.2,0.482,0.536,1.57,2.79,0.943,2.87,0.443,4.25
CCTAGCAGGACAATCTGGGTCACTCAAGGCTTGA,1.05,0.686,-0.28,0.742,-0.672,3.31,2.44,2.26,0.245,1.56,4.78,5.33,-0.134,-0.424,0.6,0.609,-0.664,1.67,-0.343,1.42
CGAACTAGGTCATCCAGGACAGTGGATACATTGA,4.72,2.32,0.245,1.99,0.307,4.9,7.83,5.84,4.33,5.96,7.91,7.98,1.6,0.738,2.41,1.89,1.23,2.52,1.24,4.03
TCTCGGAGCACACGAAAGGTCAGAGCTCGACATC,1.92,3.07,1.44,2.84,-0.493,3.39,0.926,1.94,1.5,1.49,0.786,0.883,-0.964,-0.475,2.57,3.52,-0.0353,4.12,0.999,3.45
ATAATGAGGTTATACGTAGATCAGGGAAGAAAGT,2.27,2.55,0.45,1.89,0.893,3.42,2.56,2.38,0.895,1.89,4.24,2.58,2.03,2.05,0.998,1.7,0.97,2.12,1.63,1.75
CCTACTGGGCCAAAGGTCAATGATTCCAATGCTC,4.07,4.39,2.6,4.52,0.165,6.29,12.1,10.4,10,12.8,5.3,6.73,1.6,1.78,4.39,4.46,0.657,5.75,1.53,4.5
